PubChem BioAssay (NCATS)
Inconclusive results are not listed. Entries that show only a call come without a potency. Activity calls are given as the source filed them. The call rests on the fitted dose curve; in most records, active means well fitted inhibition curve with a large enough effect; inconclusive means small, poorly fitted or top-dose-only effect; inactive means no such curve, though single readings can be large or run the other way.

assay: P-glycoprotein substrates identified in KB-3-1 adenocarcinoma cell line, qHTS therapeutic library screen (AID 1346986); conditions: KB-3-1 parental cells viability, CellTiter-Glo, 72 h; series mostly up to 44.5 µM; further: nearly all actives have a fitted effect of over 60% in size;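 further: potency is for cytotoxicity meaning loss of cell viability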
Protocol: The ATP-binding cassette transporters P-glycoprotein (P-gp) is known to limit brain penetration of many chemotherapy drugs. […] We used the CellTiter-Glo viability assay to test library compounds against the parental KB-3-1 human cervical adenocarcinoma cell line and the colchicine-selected sub-line KB-8-5-11 that over-expresses P-gp. KB-8-5-11 cells were also tested in the presence of a P-gp inhibitor (tariquidar) to assess reversability of transporter-mediated resistance. Of the tested compounds, a total of 90 P-gp substrates were identified including 55 newly identified P-gp substrates. Substrates were confirmed using an orthogonal killing assay against HEK-293 cells transfected with P-gp. As exemplars, we confirmed that AT7159 (cyclin-dependent kinase inhibitor); AT9283, (Janus kinase 2/3 inhibitor); ispinesib (kinesin spindle protein inhibitor); gedatolisib (PKI-587, phosphoinositide 3-kinase/mammalian target of rampamycin inhibitor); GSK-690693 (AKT inhibitor); and KW-2478 (heat shock protein 90 inhibitor) were substrates , and direct ATPase stimulation was assessed. ABCG2 was also found to confer high levels of resistance to AT9283, GSK-690693 and gedatolisib, while ispinesib, AT7519 and KW-2478 were weaker substrates.
The HeLa derivative cell line, KB-3-1, and its colchicine-selected, P-gp-overexpressing subline, KB-8-5-11 were maintained in DMEM with 10% FCS and Pen/Strep with glutamine at 37 degree C in 5% CO2. For KB-8-5-11 cells, colchicine was added to the medium at a concentration of 100 ng/mL. HEK-293 cells transfected with empty vector (pcDNA) or vector containing human ABCB1 (MDR-19) or ABCG2 (R-5) have been described previously (Robey, Lin, Qiu, Chan & Bates, 2011) and were maintained in EMEM supplemented with 10% FCS, Pen/Strep and glutamine with 2 mg/ml G418 to select for the expression of the transporter. Cultures were confirmed to be free of mycoplasma infection using the MycoAlert Mycoplasma Detection Kit (Lonza, Walkersville, MD). For the screen, assay medium was identical to culture medium except for KB-8-5-11 where colchicine was excluded from the medium.
All cell lines were plated into 1536-well plates at 500 cells/well in 5 uL media. Compounds were then pinned in dose-response using a 1536-head pin tool (Kalypsis, San Diego, CA) and plates were incubated at 37 degree C in 5% CO2 for an additional 72 h. CellTiter-Glo reagent (Promega) was dispensed into the wells, incubated for 5 min and luminescence was read on a ViewLux instrument (Perkin-Elmer). Cytotoxic compounds were defined as those that yielded a curve class of -1.1, -1.2, -2.1, -2.2, -2.3, or -2.4, a maximum response of >50% and an AC50 of < 10 uM. Cherry-picked hits from screening analysis were tested with both the KB pair of cell lines, and the pcDNA (empty vector control) and MDR-19 (P-gp overexpressing) pair were tested, in the absence and presence of tariquidar.
Potency means the concentration at half of the fitted maximal effect.

Row | SMILES | Potency | outcome
1 | C=C[C@H]1[C@H](O[C@@H]2O[C@H](CO)[C@@H](O)[C@H](O)[C@H]2O)OC=C(C(=O)OC)[C@H]1CCOC(=O)c1cc(O)c(O)c(O)c1 | inactive | 
2 | CCC(O)C(C)C1CCC(C(C)C(=O)O)O1 (stereo not given) | inactive | 
3 | CC1(C)CCC2(C(=O)OC3OCC(O)C(O)C3O)CCC3(C)C(=CCC4C5(C)CC(O)C(OC6OC(COC7OCC(O)C(O)C7O)C(O)C(O)C6O)C(C)(C)C5CCC43C)C2C1 (stereo not given) |  | inactive [at 9.29 µM]
4 | CC(O)(CC(=O)O)CC(=O)OCc1ccc(O[C@@H]2O[C@H](CO)[C@@H](O)[C@H](O)[C@H]2O)cc1 (stereo not given in full) | inactive | 
5 | CC(C)CC1NC(=O)C(C)NC(=O)C(CC(C)C)OC(=O)CCCNC1=O (stereo not given) | inactive | 
6 | NC(=O)[C@H](O[C@@H]1O[C@H](CO)[C@@H](O)[C@H](O)[C@H]1O)c1ccccc1 | inactive | 
7 | O=C(NCC(O)CO)c1ccncc1Nc1ccc(I)cc1F (stereo not given) | inactive | 
8 | CC(=O)O[C@@H]1[C@@H](O)[C@H](O[C@H]2CC[C@]34C[C@]35CC[C@]3(C)[C@@H]([C@@]6(C)CC[C@@H](C(C)(C)O)O6)[C@@H](O)C[C@@]3(C)[C@@H]5C[C@H](O[C@@H]3O[C@H](CO)[C@@H](O)[C@H](O)[C@H]3O)[C@H]4C2(C)C)OC[C@H]1O | inactive | 
9 | CC1CCN(C(=O)CC#N)CC1N(C)c1ncnc2[nH]ccc12 (stereo not given) | inactive | 
10 | CCOc1cc(C)c(Cl)cc1S(=O)(=O)n1cnc2ccccc21 | inactive | 
11 | COc1cc2c3c(cc4ccccc4c3c1O)NC2=O | inactive | 
12 | CC1(C)CC[C@]2(C(=O)O[C@@H]3O[C@H](CO)[C@@H](O)[C@H](O)[C@H]3O)CC[C@]3(C)C(=CCC4[C@@]5(C)C[C@@H](O)[C@H](O)C(C)(C)C5CC[C@]43C)C2[C@@H]1O (stereo not given in full) | inactive | 
13 | CC(C)C[C@H](CC(=O)NO)C(=O)N[C@H](C(=O)N[C@@H](C)C(=O)NCCN)C(C)(C)C |  | inactive [at 9.29 µM]
14 | CC(C)=C/C=C\[C@H](C)[C@H]1CC[C@]2(C)C[C@@H]3C(C)=CC(=O)C3/C(CO)=C\C[C@@H]12 (stereo not given in full) | inactive | 
15 | CCCOC(c1cc2nccc(C(=O)O)c2[nH]1)c1ccccc1Cl (stereo not given) | inactive | 
16 | CC(=O)c1c(O)cc(O[C@@H]2O[C@H](CO)[C@@H](O)[C@H](O)[C@H]2O)cc1O | inactive | 
17 | CC1CC[C@]2(C(=O)O)CC[C@]3(C(=O)O)C(=CCC4[C@@]5(C)CC[C@H](OC6OC(C)C(O)C(OC7OC(CO)C(O)C(O)C7O)C6O)C(C)(C)C5CC[C@]43C)C2C1C (stereo not given in full) | inactive | 
18 | C[C@H]1C(=O)N2c3ccccc3[C@@]3(O)C[C@@H]4C(=O)N[C@](C)(c5nc6ccccc6c(=O)n54)N1[C@@H]23 | inactive | 
19 | CC(C)(O)c1ccc2c(c1)C(O)C[C@H]1[C@](C)(C(=O)O)CCC[C@]21C (stereo not given in full) | inactive | 
20 | C=C(C(=O)O)C1CCC2(C)CCC(O)C(=C)C2C1 (stereo not given) | inactive | 

Row | SMILES | Potency | outcome
21 | CC1=CC(=O)CC(C)(C)[C@H]1/C=C/C(CO)O[C@@H]1O[C@H](CO)[C@@H](O)[C@H](O)[C@H]1O (stereo not given in full) | inactive | 
22 | COc1cc([C@H]2c3cc(O)c(OC)cc3C[C@@H](CO[C@@H]3O[C@H](CO)[C@@H](O)[C@H](O)[C@H]3O)[C@@H]2CO)ccc1O | inactive | 
23 | COc1cc(O)cc(/C=C/c2ccc(O[C@@H]3O[C@H](CO)[C@@H](O)[C@H](O)[C@H]3O)cc2)c1 | inactive | 
24 | COC(=O)C1=COC(OC2OC(CO)C(O)C(O)C2O)C2C1C=CC2(O)CO (stereo not given) | inactive | 
25 | OC[C@H]1O[C@@H](Oc2ccccc2)[C@H](O)[C@@H](O)[C@@H]1O | inactive | 
26 | CCN1CCN(Cc2ccc(NC(=O)c3ccc(C)c(NC(=O)c4cncc(-c5cccs5)c4)c3)cc2C(F)(F)F)CC1 | 2060 nM (active) | 
27 | Cn1cc(-c2ccc3nnc(Sc4ccc5nn(C)cc5c4)n3n2)cn1 | inactive | 
28 | O=C(O)c1cn(C2CC2)c2cc(N3C[C@@H]4C[C@H]3CN4)c(F)cc2c1=O | inactive | 
29 | CC(C)(F)C[C@@H](N[C@@H](c1ccc(-c2ccc(S(C)(=O)=O)cc2)cc1)C(F)(F)F)C(=O)NC1(C#N)CC1 | inactive | 
30 | CN[C@@H]1[C@H](O[C@H]2[C@H](O[C@@H]3[C@@H](O)[C@H](O)[C@@H](N=C(N)N)[C@H](O)[C@H]3N=C(N)N)O[C@@H](C)[C@]2(O)C=O)O[C@@H](CO)[C@H](O)[C@H]1O | inactive | 
31 | CC(C)(O[C@@H]1O[C@H](CO)[C@@H](O)[C@H](O)[C@H]1O)C(OC(=O)/C=C\c1ccc(O)cc1)C(=O)OCc1ccc(O[C@@H]2O[C@H](CO)[C@@H](O)[C@H](O)[C@H]2O)cc1 (stereo not given in full) | inactive | 
32 | CC(C)=CC/C=C(\C)[C@H]1CC[C@]2(C)[C@@H]1[C@H](O)C[C@@H]1[C@@]3(C)CC[C@H](O)C(C)(C)[C@@H]3[C@@H](O[C@@H]3O[C@H](CO)[C@@H](O)[C@H](O)[C@H]3O)C[C@]12C | inactive | 
33 | CCCn1c(=O)c2[nH]c(-c3ccc(OCC(=O)O)cc3)nc2n(CCC)c1=O | inactive | 
34 | C=C1CC[C@@H]2[C@](C)(CO[C@@H]3O[C@H](CO)[C@@H](O)[C@H](O)[C@H]3O)[C@H](O)CC[C@@]2(C)[C@@H]1C/C=C1/C(=O)OC[C@H]1O | inactive | 
35 | CC(C)(C)NS(=O)(=O)c1cncc(-c2cc(F)c3nc(N)nn3c2)c1 | inactive | 
36 | CC(C)S(=O)(=O)N[C@H]1CCOC[C@@H]1c1ccc(-c2ccc(C#N)s2)cc1 | inactive | 
37 | CC(=O)/C=C/[C@H]1[C@](C)(O)[C@@H](O)[C@H](OC(C)=O)C2C(C)(C)CCC[C@@]21C (stereo not given in full) | inactive | 
38 | O=C(OC1C=C(CO)C2C(OC3OC(CO)C(O)C(O)C3O)OC=CC12)c1ccc(O)cc1 (stereo not given) | inactive | 
39 | CC1CC(C(O)C(C)(C)O)OC2CC3(C)C4(C)CCC5C(C)(C)C(=O)CCC5(C)C4CCC3(O)C12O (stereo not given) | inactive | 
40 | CC1CC(O)C2(OC1=O)OC1C(O)C3C4CCC5CC(OC6OC(CO)C(O)C(O)C6OC6OC(C)C(O)C(O)C6O)CCC5(C)C4CCC3(C)C1C2C (stereo not given) | inactive | 
